Experimental data reported in PubChem BioAssay (Tox21).
Values joined by “and” are separate entries in the source; they are usually repeats but may differ in a detail not shown here. Equal values may be shown once. Results filed as inconclusive are left out. Active and inactive are the calls of the source. Unless noted, calls come from the whole dose curve; as a rule, active = well fitted curve in the direction sought with a large enough effect in the repeat runs; inconclusive = weak or mixed curves; inactive = no such curve, though single readings can be large; an effect the other way counts as inactive or inconclusive.

Tests used:
[1] = qHTS assay to identify small molecule agonists of the peroxisome proliferator-activated receptor delta (PPARd) signaling pathway - cell viability counter screen (AID 743211); note: nearly all actives have a fitted effect of over 55% in size; note: potency is the fitted concentration of half-maximal effect
Procedure, shortened: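 Tox21 library compounds, delivered in DMSO, were incubated 17 h with PPARd-bla HEK293H cells; cytotoxicity was taken from CellTiter-Glo luminescence read 30 min after reagent addition.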

[2] = qHTS assay to identify small molecule antagonists of the peroxisome proliferator-activated receptor delta (PPARd) signaling pathway - cell viability counter screen (AID 743213); note: nearly all actives have a fitted effect of over 50% in size; note: potency is the fitted concentration of half-maximal effect
Procedure, shortened: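 HEK293H cells with the PPARd UAS-bla reporter, co-treated 17 h at 37 C with compounds and L165041 (300 nM final), were lysed with CellTiter-Glo. Luminescence indicated viable cell content.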

[3] = qHTS assay to identify small molecule agonists of the farnesoid-X-receptor (FXR) signaling pathway - cell viability counter screen (AID 743218); note: nearly all actives have a fitted effect of over 45% in size; note: potency is the fitted concentration of half-maximal effect
Procedure, shortened: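 In GeneBLAzer FXR-UAS-bla HEK 293T cells, compounds act for 16 h at 37 C. Cell viability is then scored in the reporter wells by CellTiter-Glo, 30 min at RT, luminescence.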

[4] = target: Bile acid receptor (Homo sapiens) (UniProt Q96RI1); test: qHTS assay to identify small molecule agonists of the farnesoid-X-receptor (FXR) signaling pathway (AID 743220; active = well fitted activation curve with a large enough effect in the signal ratio in the repeat runs, not every such curve was filed as active; the % refers to the signal ratio)
Procedure, shortened: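 Beta-lactamase reporter under UAS control in GeneBLAzer FXR HEK 293T cells (5000/well) measured with LiveBLAzer FRET substrate after 2 h at room temperature. Compound exposure lasted 16 h at 37C.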

[5] = qHTS assay to identify small molecule antagonists of the farnesoid-X-receptor (FXR) signaling pathway - cell viability counter screen (AID 743221; active = well fitted cell-killing curve with a large enough effect in the repeat runs, not every such curve was filed as active; note: nearly all actives have a fitted effect of over 50% in size; note: potency is the fitted concentration of half-maximal effect)
Procedure, shortened: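 Cytotoxicity is taken from ATP luminescence (CellTiter-Glo, 30 min, room temperature) in FXR-bla HEK 293T cells previously incubated 16 h at 37 C with compound and chenodeoxycholic acid at 50 uM final.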

[6] = target: Vitamin D3 receptor (Homo sapiens) (UniProt P11473); test: qHTS assay to identify small molecule agonists of the vitamin D receptor (VDR) signaling pathway (AID 743222; calls by dose curve)
Procedure, shortened: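 Agonist activity measured in VDR-bla reporter cells. Exposure 16 h, 37C, 5% CO2; detection by B/G FRET substrate, 2 h RT.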

[7] = target: Vitamin D3 receptor (Homo sapiens) (UniProt P11473); test: qHTS assay to identify small molecule antagonists of the vitamin D receptor (VDR) signaling pathway (AID 743223; active = well fitted inhibition curve with a large enough effect in the signal ratio in the repeat runs, not every such curve was filed as active; the % refers to the signal ratio)
Procedure, shortened: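 Quantitative HTS in VDR-bla reporter cells stimulated with 1alpha,25-dihydroxyvitamin D3, 3 nM final. Compound exposure 16 h, 37C, 5% CO2. Read-out: beta-lactamase FRET substrate fluorescence, 2 h RT.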

[8] = qHTS assay to identify small molecule agonists of the vitamin D receptor (VDR) signaling pathway - cell viability counter screen (AID 743224); note: nearly all actives have a fitted effect of over 50% in size; note: potency is the fitted concentration of half-maximal effect
Procedure, shortened: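 VDR-bla cell line, quantitative HTS format; 16 h compound incubation (37C, 5% CO2); ATP-based CellTiter-Glo luminescence measured in the reporter assay wells.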

[9] = qHTS assay to identify small molecule antagonists of the vitamin D receptor (VDR) signaling pathway - cell viability counter screen (AID 743225); note: nearly all actives have a fitted effect of over 50% in size; note: potency is the fitted concentration of half-maximal effect
Procedure, shortened: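 Same-well multiplex: following 16 h treatment of HEK 293T cells carrying a UAS-driven beta-lactamase reporter with compound and agonist (3 nM final), and a 2 h FRET substrate step, CellTiter-Glo was added and luminescence read after 30 min.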

[10] = qHTS assay to identify small molecule agonists of the NFkB signaling pathway - cell viability counter screen (AID 1159515; calls by dose curve; note: nearly all actives have a fitted effect of over 55% in size; note: potency is the fitted concentration of half-maximal effect)
Procedure, shortened: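 Viability in NFkB-bla ME-180 cells was measured by CellTiter-Glo luminescence, 30 min room temperature, in wells already treated 5 hr with compounds and read for reporter FRET.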

[11] = qHTS assay to identify small molecule agonists of the endoplasmic reticulum stress response signaling pathway - cell viability counter screen (AID 1159517; calls by dose curve; note: nearly all actives have a fitted effect of over 50% in size; note: potency is the fitted concentration of half-maximal effect)
Procedure, shortened: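 CellTiter-Glo was added to wells already read for beta-lactamase FRET, and luminescence was recorded 30 min later. Cells: ESRE-bla HeLa, 1,500 per well, compound exposure 5 hr at 37 C.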

[12] = qHTS assay to identify small molecule antagonists of the retinoid-related orphan receptor gamma (ROR-gamma) signaling pathway - cell viability counter screen (AID 1159520); note: nearly all actives have a fitted effect of over 50% in size; note: potency is the fitted concentration of half-maximal effect
Procedure, shortened: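 Tet-on ROR gamma CHO cells (1,000/well) were plated 4 hr, given compounds in DMSO for 2 hr at 37 C, then induced with 1 uM final doxycycline for 16 hr. Viability was read as ATP by CellTiter-Glo luminescence after 30 min.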

[13] = target: Nuclear receptor ROR-gamma (Homo sapiens) (UniProt P51449); test: qHTS assay to identify small molecule antagonists of the retinoid-related orphan receptor gamma (ROR-gamma) signaling pathway (AID 1159521; note: nearly all actives have a fitted effect of over 50% in size; note: potency is the fitted concentration of half-maximal effect)
Procedure, shortened: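 Inducible-expression reporter assay: doxycycline (1 uM final) switched on RORγ in CHO cells bearing a ROR response element-luciferase construct, with test compounds present from 2 h beforehand. Decreased luminescence after 16 h defined antagonist activity.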

[14] = qHTS assay to identify small molecule agonists of the AP-1 signaling pathway - cell viability counter screen (AID 1159525; calls by dose curve; note: nearly all actives have a fitted effect of over 55% in size)
Procedure, shortened: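 ME-180 AP-1-bla, 2500 cells/well, Opti-MEM + 0.5% dialyzed FBS; overnight 37 °C; cpd 15-pt titration, 5 h 37 °C; CellTiter-Glo 30 min RT; luminescence read; normalised to TOAB and DMSO controls.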

[15] = qHTS assay to identify small molecule agonists of the AP-1 signaling pathway (AID 1159526; calls by dose curve)
[16] = target: Retinoic acid receptor RXR-alpha (Homo sapiens) (UniProt P19793); test: qHTS assay to identify small molecule agonists of the RXR signaling pathway (AID 1159527; calls by dose curve; note: nearly all actives have a fitted effect of over 35% in size; note: potency is the fitted concentration of half-maximal effect)
Procedure, shortened: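 Compounds in DMSO were added to RXR-alpha-UAS-bla HEK 293T cells kept in 2% charcoal-stripped serum, and incubated 16 hr at 37 C with 5% CO2. Reporter signal came from a 2 hr B/G FRET substrate step.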

[17] = target: Peroxisome proliferator-activated receptor delta (Homo sapiens) (UniProt Q03181); test: qHTS assay to identify small molecule agonists of the peroxisome proliferator-activated receptor delta (PPARd) signaling pathway (AID 743212; calls by dose curve)
Procedure, shortened: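 A PPARd-bla HEK293H line with beta-lactamase under an Upstream Activator Sequence is treated with compounds at 37 C. Substrate loading for 2 h at room temperature precedes the fluorescence measurement.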

[18] = target: Peroxisome proliferator-activated receptor delta (Homo sapiens) (UniProt Q03181); test: qHTS assay to identify small molecule antagonists of the peroxisome proliferator-activated receptor delta (PPARd) signaling pathway (AID 743215; active = well fitted inhibition curve with a large enough effect in the signal ratio in the repeat runs, not every such curve was filed as active; the % refers to the signal ratio;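 note: cells stimulated with agonist L165041 at 300 nM final during compound exposure; series mostly up to about 62 µM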)
Procedure, shortened: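 Antagonist-mode beta-lactamase reporter screen: HEK293H cells with UAS-bla under PPARd control, stimulated by 300 nM L165041 (final) alongside test compound for 17 h at 37 C, then FRET fluorescence after 2 h substrate incubation.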

[19] = target: Bile acid receptor (Homo sapiens) (UniProt Q96RI1); test: qHTS assay to identify small molecule antagonists of the farnesoid-X-receptor (FXR) signaling pathway (AID 743217; active = well fitted inhibition curve with a large enough effect in the signal ratio in the repeat runs, not every such curve was filed as active; the % refers to the signal ratio)
Procedure, shortened: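 Beta-lactamase reporter under UAS control in HEK 293T cells; compound exposure 16 h at 37 °C in the presence of chenodeoxycholic acid (50 uM final); signal from B/G FRET substrate after 2 h at room temperature.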

[20] = qHTS assay to identify small molecule agonists of the endoplasmic reticulum stress response signaling pathway (AID 1159516; active = well fitted activation curve with a large enough effect in the signal ratio in the repeat runs, not every such curve was filed as active; the % refers to the signal ratio)
Procedure, shortened: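 ER stress element reporter (bla) in HeLa. 1,500 cells/well, overnight attachment; 5 hr compound; 2 hr RT substrate; dual-emission fluorescence.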

Measured: Potency

Sequence of Vitamin D3 receptor (Homo sapiens) (P11473 whole entry, looked up): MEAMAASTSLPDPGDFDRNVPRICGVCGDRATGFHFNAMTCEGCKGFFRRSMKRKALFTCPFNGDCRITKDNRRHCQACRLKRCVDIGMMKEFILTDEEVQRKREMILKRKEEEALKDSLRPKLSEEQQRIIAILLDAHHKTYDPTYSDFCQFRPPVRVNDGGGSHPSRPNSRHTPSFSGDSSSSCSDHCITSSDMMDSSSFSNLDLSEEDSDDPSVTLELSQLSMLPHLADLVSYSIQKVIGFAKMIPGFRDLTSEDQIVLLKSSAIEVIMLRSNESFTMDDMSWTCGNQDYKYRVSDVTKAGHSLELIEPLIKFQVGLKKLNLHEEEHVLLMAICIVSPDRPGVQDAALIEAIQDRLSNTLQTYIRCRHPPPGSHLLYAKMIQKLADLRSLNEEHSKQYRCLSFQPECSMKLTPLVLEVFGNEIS
Sequence of Peroxisome proliferator-activated receptor delta (Homo sapiens) (Q03181 whole entry, looked up): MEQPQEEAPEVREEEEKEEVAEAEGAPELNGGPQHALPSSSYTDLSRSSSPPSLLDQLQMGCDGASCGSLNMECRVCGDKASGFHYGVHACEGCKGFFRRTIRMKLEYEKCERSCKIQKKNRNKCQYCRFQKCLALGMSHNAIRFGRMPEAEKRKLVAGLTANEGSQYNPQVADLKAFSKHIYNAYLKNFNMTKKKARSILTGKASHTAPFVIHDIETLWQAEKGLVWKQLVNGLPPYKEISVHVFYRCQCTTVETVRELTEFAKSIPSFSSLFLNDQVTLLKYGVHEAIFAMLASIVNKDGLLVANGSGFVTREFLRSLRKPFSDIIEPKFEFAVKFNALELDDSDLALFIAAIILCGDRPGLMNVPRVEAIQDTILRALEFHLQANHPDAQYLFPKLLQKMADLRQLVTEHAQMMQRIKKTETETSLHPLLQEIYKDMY
Sequence of Retinoic acid receptor RXR-alpha (Homo sapiens) (P19793 whole entry, looked up): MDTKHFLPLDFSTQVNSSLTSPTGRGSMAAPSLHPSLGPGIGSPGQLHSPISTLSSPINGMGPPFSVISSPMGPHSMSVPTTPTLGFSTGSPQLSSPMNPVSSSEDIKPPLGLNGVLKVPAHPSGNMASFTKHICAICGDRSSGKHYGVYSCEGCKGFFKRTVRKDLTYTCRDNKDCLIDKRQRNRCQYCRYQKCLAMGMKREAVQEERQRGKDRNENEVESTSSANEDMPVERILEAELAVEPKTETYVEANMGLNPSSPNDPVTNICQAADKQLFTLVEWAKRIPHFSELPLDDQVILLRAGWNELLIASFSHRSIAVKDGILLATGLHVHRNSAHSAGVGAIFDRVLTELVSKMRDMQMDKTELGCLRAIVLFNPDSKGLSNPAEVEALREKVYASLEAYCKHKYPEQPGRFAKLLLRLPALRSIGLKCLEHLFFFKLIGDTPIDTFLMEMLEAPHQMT
Sequence of Bile acid receptor (Homo sapiens) (Q96RI1 whole entry, looked up): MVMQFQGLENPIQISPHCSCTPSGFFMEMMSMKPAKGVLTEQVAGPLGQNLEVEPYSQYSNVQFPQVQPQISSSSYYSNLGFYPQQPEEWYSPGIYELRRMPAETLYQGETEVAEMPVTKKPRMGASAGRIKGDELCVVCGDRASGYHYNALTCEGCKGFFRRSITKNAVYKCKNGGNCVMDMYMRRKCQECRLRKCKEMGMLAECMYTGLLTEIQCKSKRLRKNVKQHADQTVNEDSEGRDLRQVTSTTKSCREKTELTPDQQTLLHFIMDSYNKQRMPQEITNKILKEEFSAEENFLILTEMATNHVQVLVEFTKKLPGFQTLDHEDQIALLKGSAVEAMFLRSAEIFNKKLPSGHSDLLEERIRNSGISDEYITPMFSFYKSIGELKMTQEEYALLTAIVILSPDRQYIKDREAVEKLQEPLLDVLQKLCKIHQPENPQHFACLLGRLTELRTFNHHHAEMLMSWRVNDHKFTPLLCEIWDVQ

Cc1ccc(C(C)C)cc2c(C)ccc1-2
not listed: [17] | [18] | [19] | [20]
inactive: all other assays above

O=C1CCCCCCCCCCCCCCCO1
not listed: [3] | [4] | [6] | [7] | [20]
inactive: all other assays above

CCOC(=O)NNc1ccc(N(CC)CC(C)O)nn1 (centres undefined)
not listed: [6] | [20]
inactive: all other assays above

Nc1nc(N)nc(-c2cc(Cl)ccc2Cl)n1
not listed: [6] | [7] | [9] | [20]
inactive: all other assays above

Cc1c(N)cccc1C(F)(F)F
not listed: [2] | [4] | [17] | [19] | [20]
inactive: all other assays above

O=C(O)Cc1ccccc1Nc1c(Cl)cccc1Cl
not listed: [4] | [7] | [16] | [20]
inactive: all other assays above

O=C(O)c1cc(-c2ccc(F)cc2F)ccc1O
inactive: [1] | [3] | [5] | [8] | [10] | [11] | [12] | [13] | [14] | [15]

Nc1ccc(C(=O)O)c(O)c1
not listed: [19] | [20]
inactive: all other assays above

COc1cc(C)ccc1O
not listed: [4] | [19] | [20]
inactive: all other assays above

CCC(COC(=O)CCS)(COC(=O)CCS)COC(=O)CCS
not listed: [19] | [20]
inactive: all other assays above

COc1ccc2c(c1)c(CC(=O)OC/C=C(\C)CC/C=C(\C)CCC=C(C)C)c(C)n2C(=O)c1ccc(Cl)cc1
not listed: [6] | [16] | [17] | [18] | [19] | [20]
inactive: all other assays above

Cc1nc(-c2ccc(Cl)cc2)oc1COC(C)(C)C(=O)O
not listed: [17] | [18] | [20]
inactive: all other assays above

O=C(O)c1cc(N=Nc2ccc([N+](=O)[O-])cc2)ccc1O
active: [3] 30.3 µM
not listed: [4] | [6] | [7] | [16] | [17] | [19] | [20]
inactive: all other assays above

Fc1ccc(C(c2ccc(F)cc2)N2CCNCC2)cc1
active: [1] 7.5 µM | [3] 11.9 µM | [5] 26.6 µM | [8] 26.6 µM | [9] 16.9 µM
inactive: [6] | [10] | [11] | [12] | [13] | [14] | [15] | [16]

CN(C)Cc1ccccc1O
not listed: [1] | [19] | [20]
inactive: all other assays above

CCCNCCC
not listed: [7] | [19] | [20]
inactive: all other assays above

CCCCCCCCCCCC(=O)OCC(C)OC(=O)CCCCC(=O)O (centres undefined)
not listed: [1] | [4] | [7] | [19] | [20]
inactive: all other assays above

CCN(CCN)c1cccc(C)c1
not listed: [4] | [16] | [17] | [18] | [19] | [20]
inactive: all other assays above

Cc1c(C)c2c(c(C)c1O)CC[C@@](C)(CCC[C@H](C)CCC[C@H](C)CCCC(C)C)O2
not listed: [1] | [4] | [19] | [20]
inactive: all other assays above

CCOC(=O)Cn1cccc1-c1nc(-c2ccc(OC)cc2)c(-c2ccc(OC)cc2)s1
not listed: [3] | [4] | [6] | [16] | [17] | [18] | [19] | [20]
inactive: all other assays above

Cc1cc(-n2nc3ccc(Cl)cc3n2)c(O)c(C(C)(C)C)c1
not listed: [4] | [19] | [20]
inactive: all other assays above

CC(C)OC(=O)C(O)(CC(=O)O)CC(=O)O
active: [16] 21.9 µM
not listed: [4] | [5] | [18] | [20]
inactive: all other assays above

CCCC1CCC(=O)CC1
not listed: [4] | [6] | [7] | [17] | [18] | [19] | [20]
inactive: all other assays above

CCCCCCCCCCC[C@@H](C[C@@H]1OC(=O)[C@H]1CCCCCC)OC(=O)[C@H](CC(C)C)NC=O
inactive: [2] | [18] | [3] | [7] | [10] | [11] | [14] | [15] | [16]
active: [12] 11.9 µM | [13] 16.8 µM

O=C(/C=C/c1ccccc1)OC/C=C/c1ccccc1
active: [12] 54.5 µM
not listed: [2] | [3] | [16] | [19] | [20]
inactive: all other assays above

CC(C)(C)c1csc(-c2cc3cc(OCc4ccccc4CC(=O)O)ccc3o2)n1
active: [1] 24.5 µM | [2] 30.9 µM
inactive: [5] | [10] | [20]

C=C(C)c1cccc(C(=C)C)c1
not listed: [4] | [6] | [7] | [20]
inactive: all other assays above

Cl[Si](Cl)(c1ccccc1)c1ccccc1
not listed: [2] | [4] | [9] | [18] | [19] | [20]
inactive: all other assays above

C#Cc1ccc(-c2ccccc2F)cc1
not listed: [2] | [4] | [6] | [7] | [19] | [20]
inactive: all other assays above

CC(C)(c1cc(Br)c(OCC(Br)CBr)c(Br)c1)c1cc(Br)c(OCC(Br)CBr)c(Br)c1 (centres undefined)
not listed: [2] | [4] | [17] | [19] | [20]
inactive: all other assays above

CN(C)c1ccc(C(=C2C=CC(=[N+](C)C)C=C2)c2ccc(N(C)C)cc2)cc1
active: [1] 6.88 µM and 7.76 µM and 8.41 µM | [2] 17.3 µM and 17.4 µM and 6.68 µM | [3] 10.9 µM and 19.5 µM and 10.6 µM | [5] 21.8 µM and 27.5 µM and 13.3 µM | [8] 4.87 µM and 4.9 µM and 11.9 µM | [9] 9.72 µM and 21.9 µM and 19 µM | [10] 24.4 µM | [11] 12.3 µM and 9.52 µM | [12] 6.08 µM and 13.7 µM and 5.31 µM | [13] 1.36 µM and 1.54 µM and 2.66 µM
inactive: [6]
